Reference: ChEMBL document CHEMBL3433997, “St. Jude Leishmania screening dataset” (2016)

Each molecule was assayed against Glucose transporter (Leishmania mexicana) (UniProt O61059) (assay: ST_JUDE_LEISH: Cytotoxicity at 2uM final concentration against transgenic Leishmania Mexicana promastigotes LmGT2 that are glucose transport deficient and complemented with the L. Mexicana glucose transporter 2. Activity is measured by DNA content using SYBR green in vitro).
Type: functional
`O=C(Nc1ccc(CCNC2=NCCN2)cc1)Nc1ccc(CCNC2=NCCN2)cc1` showed an inhibition of 3.62%.
Molecule `COc1ccc(NC(=O)C2c3ccccc3C(=O)N(C3CCCC3)C2c2cccs2)c(OC)c1` (stereo not given) has an inhibition of -1.93%.
`CC(C)c1cc2c(ccc3nc(N)nc(N)c32)o1` showed an inhibition of 2.93%.
`O=C(Nc1ccc2c(c1)CCNCC2)c1ccc(-c2ccc(Cl)cc2)cc1` showed an inhibition of 109%.
Work on `N#Cc1ccc2c(c1)CCN(CCC1CCC(NC(=O)/C=C/c3c[nH]c4ccc(F)cc34)CC1)CC2` (stereo not given) yielded an inhibition of 2.6%.
Work on `CCN(CC)CCCC(C)Nc1c(-c2ccc(C)cc2)cnc2ccccc12` (stereo not given) yielded an inhibition of 8.1%.
`CN1CCN(CCCN(Cc2ccc(-c3cccc(CNCc4ccc5c(c4)OCO5)c3)cc2)C(=O)NCCc2ccccc2)CC1` showed an inhibition of 3.58%.
In the case of `Cc1cc(N[C@@H](C)C(=O)Nc2ccccc2)nc(NCCc2ccc(F)cc2)n1`, the inhibition is reported as 1.18%.
With `CN(C)CCN(C)Cc1ccc(-c2ccc3c(Nc4ccc(Cl)cc4F)ccnc3c2)o1` the inhibition was 2.79%.
For `CN1CCN(CCCN(Cc2csc(-c3ccc(CNCc4ccccc4)cc3)n2)S(=O)(=O)c2ccccc2)CC1`, the inhibition was 4.53%.
In the case of `Cc1cccc2nc(-c3cccc(-c4cccc(NC(=O)c5cnn6cccnc56)c4)c3)[nH]c12`, the inhibition is reported as 1.19%.
`Cc1ccccc1Nc1nc(NCc2ccccc2)nc2ccccc12` was tested, and the inhibition was 5.77%.
`CCCC1N=C(N)N=C(N)N1c1cccc([N+](=O)[O-])c1` (stereo not given) gave an inhibition of 0.75%.
Work on `COc1cc(F)c2ncc(Cl)c([C@H](O)CN3CCC(NCc4cc5c(cn4)OCCO5)CC3)c2c1` yielded an inhibition of 2.15%.
With `CC(Cc1ccc(NC(=O)c2ccc(CNCCCCc3ccccc3)cc2)cc1)NCCc1cccc(Cl)c1` (stereo not given) the inhibition was 105%.
Work on `Nc1ccc2nc(C=Cc3ccccc3)[nH]c2c1` yielded an inhibition of 3.06%.
Molecule `Cc1cccc2nc(-c3ccc(-c4ccc(CN5CCC(C(N)=O)CC5)cc4)cc3)[nH]c12` has an inhibition of 5.21%.
`Cn1c(/C=C/C(=O)NC2CCC(CCN3CCc4ccc(C#N)cc4CC3)CC2)cc2ccccc21` (stereo not given) gave an inhibition of 3.48%.
Molecule `Nc1nnc(-c2ccc(Cl)c(Br)c2)c(N)n1` has an inhibition of 4.94%.
`Cc1cccc(C)c1CNc1ccnc2cc(Br)ccc12` was tested, and the inhibition was 5.92%.
`COc1ccc(CCNc2ccnc3cc(Cl)ccc23)cc1OC` was tested, and the inhibition was 0.21%.
`COc1cc2nc(N3CCC(c4ccccc4)CC3)nc(NCc3ccc(=O)[nH]c3)c2cc1OC` showed an inhibition of 1.6%.
With `CC(=O)Nc1nc(C(=O)Nc2cccc(-c3ccc(-c4nc5cccc(C)c5[nH]4)cc3)c2)cs1` the inhibition was 6.75%.
Work on `CCCN(C(=O)c1ccccc1C)c1nnc(-c2ccccc2C)s1` yielded an inhibition of -3.1%.
Work on `CC(O)C1CCCCN1C(=O)c1ccc(-c2cccc(-c3nc4cc(F)ccc4[nH]3)c2)cc1` (stereo not given) yielded an inhibition of 3.89%.
In the case of `O=C(/C=C/c1cccs1)NCC(NCCCNc1cc(=O)c2ccccc2[nH]1)c1cc(Br)cc(Br)c1` (stereo not given), the inhibition is reported as 4.57%.
For `C[C@@H]1CN(C(c2cccc(O)c2)c2cccc(C(=O)N(C)c3cccc(F)c3)c2)[C@@H](C)CN1C(c1cccc(O)c1)c1cccc(C(=O)N(C)c2cccc(F)c2)c1` (stereo not given in full), the inhibition was 2.45%.
Work on `COc1cccc2c(NN=Cc3cccc(Cl)c3)cc(C)nc12` yielded an inhibition of 1.05%.
With `O=C(Nc1cccc(-c2cccc(-c3nc4ccccc4[nH]3)c2)c1)c1ccoc1` the inhibition was 3.82%.
`COc1ccc(CCNCCCCCCNCCc2ccc(-c3ccccc3)cc2)cc1OC` was tested, and the inhibition was 49.7%.
For `O=C(NCCCCN1CCC(c2ccc3c(c2OCCCO)CCCC3)CC1)c1ccc(-c2ccc(C(F)(F)F)cc2)cc1`, the inhibition was 2.9%.
`CCOc1ccc(NC(C)=O)c(O)c1` showed an inhibition of 3.62%.
Work on `COc1cc(CN2CCC(NC(=O)[C@H](Cc3ccccc3)NC(=O)Nc3ccc(Oc4ccccc4)cc3)C2)ccc1O` (stereo not given in full) yielded an inhibition of -3.37%.
Work on `Cc1cccc(Cl)c1Nc1nnc(-c2cccc(C(=O)NC[C@@H]3CC[C@H]4C[C@@H]3C4(C)C)c2)o1` yielded an inhibition of 6.65%.
With `CN1CCN(c2ccnc3ccc(NC(=O)Cc4ccc5ccccc5c4)cc23)CC1` the inhibition was 2.12%.
With `CC(C)N1CCN(CCCNc2c3ccccc3nc3ccccc23)CC1` the inhibition was 19%.
Work on `COc1ccc(O)c(C(=O)c2cc(C(=O)NCCc3ccccc3)c(=O)n(CCc3ccccc3)c2)c1` yielded an inhibition of 5.64%.
`Clc1ccc2c(NCc3ccc4c(c3)OCO4)ccnc2c1` gave an inhibition of 4.15%.
`COc1ccc(Cc2c(C)nc3nc(N)nc(N)c3c2C)cc1OC` gave an inhibition of 12.1%.
With `O=c1cc(NCCCNCc2cc3ccccc3s2)[nH]c2ccccc12` the inhibition was 3.82%.
